Calls of active or inactive are those of the source. The calls were made as follows: active = hit-call score of the fitted dose curve at least 0.9, where 1 is the maximum; inactive = score below 0.9.
The compounds below were run on Heat shock 70 kDa protein 1 (HSPA1A), gene 3303 (assay: LTEA_HepaRG_HSPA1A: Life Technologies and Expression Analysis (LTEA) Assay for Heat shock 70 kDa protein 1 (HSPA1A) using HepaRG (AID 2283502)). Conditions: mRNA level, 48 h; actives raise or lower the signal.
Protocol: LTEA_HepaRG is a cell based, multiplexed-readout assay that uses HepaRG, a human liver cell line, with measurements taken at 48 hours after chemical dosing on a 96-well plate.LTEA_HepaRG_HSPA1A is one of 102 assay component(s) measured in the LTEA HepaRG cell culture assay. It is a marker of Oxidative Stress.Data from the assay component LTEA_HepaRG_HSPA1A was analyzed into 1 endpoint. This assay endpoint, LTEA_HepaRG_HSPA1A, was analyzed with bidirectional fitting relative to DMSO as the negative control and baseline of activity. Using a type of inducible reporter, measures of mRNA induction for gain or loss-of-signal activity can be used to understand regulation of transcription factor activity. To generalize the intended target to other relatable targets, this assay endpoint is annotated to the dna binding intended target family, where the subfamily is heat shock protein.
A total of 1060 chemcials from the ToxCast library were tested in eight-point concentration-response experiments. Cell culture and cytotoxicity assays were conducted at Thermo Fisher Scientific's Custom Services facility (Madison, WI). A single lot of human HepaRG cells (Thermo Fisher Scientific, Frederick, MD) was used for the cell culture experiments. 96-well format collagen type I coated plates of human HepaRG cells were prepared using established methods. Briefly, cryopreserved HepaRG cells were thawed, plated at a density of approximately 100,000 cells/well in HepaRG Thaw, Plate, and General Purpose media (HPRG770, Thermo Fisher Scientific), and incubated for 48 hours. 0.5% DMSO was selected as vehicle control to balance the requisite need of DMSO in HepaRG cultures to maintain differentiation (for example, baseline metabolism, proportions of hepatocytes vs. cholangiocytes), while enabling further hepatic receptor pathway activation (for example, PXR and CAR) in response to chemical exposure. 48 hours after plating, the culture medium was replaced with HepaRG Serum-Free Incudtion Media. Cells were exposed to each test chemical in duplicate and maintained in CO2 incubators for another 48 hours. Chemical plates were thawed to room temperature and 200x concentrations of treatment groups were prepared. 8-point conentration-reponse curves were made with the highest exposure at 100 uM, followed by half-log dilutions, all in 0.5% DMSO. Each test plate contained variouse controls, induction positive controls (1mM phenobarbital), cytotoxicity positive controls ([…] aflatoxin B1), vehicle controls (0.5% DMSO), and total lysis controls (0.5% DMSO). Cell morphology images were taken using an Essen IncuCyte FLR automated microscope, with six 96-well plates imaged in about 24 minutes. Images were captured and exported and JPEG files. Spent culture media was transfered to black-well plates for the LDH assay, and remaining media was sorted at -80 C for later use. Cells were treated with RLT buffer and frozen until shipped for gene expression analysis. Total RNA was isolated from the cell suspension in 75 uL of Buffer RLT (Qiagen, Germantown, MD 20874) by Quintiles/Expression Analysis (Durham, NC) using a custom isolation procedure. Total RNA from each plate well was transferred to a preamplification plate. Fluidigm's 96.96 Dynamic ArrayTM (Fluidigm, Amsterdam, the Netherlands) technology was used for gene expression analyses by quantitative reverse transcription polymerase chain reaction (qRT-PCR, performed by Quintiles/Expression Analysis, Durham, NC)89. Standard TaqManTM Assays (Applied Biosystems/ThermoFisher Scientific, Foster City, CA) were used to assess the expression of 93 genes selected based on their selectivity and sensitivity to important hepatic receptors known to be modulated by environmental chemicals; importance in human hepatocyte functionality; and hepatotoxicity. […]

SMILES	outcome	AC50
CCNc1ccccc1	inactive	
CC(C)(O)c1coc(S(=O)(=O)NC(=O)Nc2c3c(cc4c2CCC4)CCC3)c1	inactive	
O=C1CCCCCN1	inactive	
CCOC(=O)CC(CC(=O)OCC)(OC(C)=O)C(=O)OCC	inactive	
CC(C)CCCCCCCOC(=O)CCCCC(=O)OCCCCCCCC(C)C	inactive	
CCCCC(CC)COC(=O)CCCCCCCCC(=O)OCC(CC)CCCC (stereo not given)	inactive	
O=P(OC(CCl)CCl)(OC(CCl)CCl)OC(CCl)CCl	inactive	
O=C1OC(=O)C2C3C=CC(C3)C12 (stereo not given)	inactive	
CCCCC(CC)COC(=O)c1ccc(C(=O)OCC(CC)CCCC)cc1 (stereo not given)	inactive	
Nc1cccc(N)c1	inactive	
O=C(O)c1cccc(Oc2ccccc2)c1	inactive	
Cc1ccc(N)cc1O	inactive	
COc1ccc2sc(C(=O)Nc3nnn[nH]3)c(OC(C)C)c2c1		9.47 µM (active)
Cc1ccc(S(=O)(=O)O)cc1C	inactive	
CC(C)c1cccc(C(C)C)c1N1C(=O)c2ccc(O)cc2C1=O	inactive	
CCCC(=O)OCC	inactive	
CCc1cc(SCc2sc(-c3ccc(C(F)(F)F)cc3)nc2CN2CCN(c3ccc(OC)cc3)CC2)ccc1OCC(=O)O		89.4 µM (active)
CCOCCO	inactive	
Clc1nc(Cl)c(Cl)c(Cl)c1Cl	inactive	
CN(C)c1ccc(N=NS(=O)(=O)O)cc1	inactive	

SMILES	outcome	AC50
CCCCCCCCCCCCCCCO	inactive	
CCCN(C1CCN(C(=O)C2CCNCC2)CC1)[C@@H]1CCc2ccc(OC)cc2C1		79.6 µM (active)
COc1ccc(/C=C/S(=O)(=O)NC(=O)c2ccc(C)cc2Cl)cc1	inactive	
CNS(=O)(=O)c1cc(C(=O)N2CCC(CCN3C4CCC3CC(n3c(C)nc5ccccc53)C4)(c3cccc(F)c3)CC2)c(Cl)cc1F (stereo not given)	inactive	
CN(C)c1ccc(Cc2ccc(N(C)C)cc2)cc1	inactive	
Cc1ccc(O)cc1	inactive	
O=C(O)CC(O)C(=O)O (stereo not given)	inactive	
Cn1c(=O)cc(Oc2ccc(F)cc2F)c2cnc(NCC(C)(C)O)nc21	inactive	
O=c1n(CC2CO2)c(=O)n(CC2CO2)c(=O)n1CC1CO1 (stereo not given)	inactive	
CC(=O)c1ccc2c(c1)[C@H](NC(=O)c1ccc(F)cc1)[C@@H](O)C(C)(C)O2	inactive	
C1=CCCC=CCCC=CCC1	inactive	
COC(=O)c1c(Cl)c(Cl)c(C(=O)OC)c(Cl)c1Cl	inactive	
CC[C@H]1CC[C@H](NCc2cc3c(cc2OC)[C@H]2C[C@H]2C(=O)N3C)[C@H](c2ccccc2)N1	inactive	
CCN(C(=O)c1cc(C)cc(OC[C@H](C)Nc2ccncc2)c1)C(C)C	inactive	
CC(C)=CCC/C(C)=C\CO	inactive	
Cc1[nH]cnc1C[C@H]1CCc2c(C)c3ccccc3n2C1=O		56.9 µM (active)
CC(C)CC(C)(O)C#CC(C)(O)CC(C)C (stereo not given)	inactive	
Cc1ccc(C)c(O)c1	inactive	
CC(C)CCO	inactive	
CC(C)CCCCCCOC(=O)c1ccc(C(=O)OCCCCCCC(C)C)c(C(=O)OCCCCCCC(C)C)c1	inactive	
